Compound activity from PubChem.
Compounds with a hit are over-represented: about 4.8% of the library has one in this group of screens.
hcDAF12 agonist = activators of H. contortus DAF-12 nuclear receptor. AID 652067. HEK293 hcDAF-12 lit1-tk-luc reporter, luminescence; 0% DMSO, 100% Δ7-dafachronic acid. activation, % at 6.8 µM. 370,000 tested, 1.4% active;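 active = activation above the mean of all tested compounds plus 3 SD, cut at about 5.5% in these data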;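 note: 100% = response to 3 µM Δ7-dafachronic acid high control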
SMARCA2 act = SMARCA2 function activation, primary screen; MG213 cells, MMTV-luciferase reporter, dexamethasone, overnight; activation, % at 9.1 µM; 370,000 tested, 1% active; in the data active = activation above about 7.8%;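 note: 0% = vehicle wells and 100% = reference activator wells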
DAX1 inh-1 = DAX1 (NR0B1) inhibition, primary screen; 370,000 tested, 1.1% active; inhibition, % at 6.8 µM; AID 652010; HEK293T StAR-luciferase reporter, SF-1/DAX-1 repression relief;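 active = inhibition above the mean over all tested compounds plus 3 SD, cut at about 3.6% in these data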;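 note: 0% = DAX-1 cells with DMSO and 100% = cells lacking DAX-1 with DMSO; higher inhibition means more luminescence from relief of DAX-1 repression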
ssDAF12 agonist = activates DAF-12 receptor from parasite S. stercoralis; AID 652126; activation, % at 6.8 µM; HEK293 ssDAF-12/GRIP1 lit1-tk-luc reporter, luminescence; % of 3 µM dafachronic acid response; 370,000 tested, 1% active;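 active = activation above the mean over all tested compounds plus 3 SD, cut at about 0.9% in these data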;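 note: 0% = DMSO-only wells and 100% = 3 µM delta7-dafachronic acid wells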
hgDAF12 agonist = hgDAF-12 agonism, primary luciferase screen; HEK293 GAL4-hgDAF12 UAS-luciferase reporter, agonist luminescence; normalized to butyrate control; activation, % at 6.8 µM; 370,000 tested, 1.8% active; AID 687014;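 active = activation above a cutoff set at the mean of all screened compounds plus 3 SD, cut at about 10% in these data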;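 note: 0% = DMSO wells and 100% = sodium butyrate wells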
DAX1 inh-2 = inhibitors of human orphan nuclear receptor DAX1 (NR0B1). P51843. HEK293 Gal4-DAX1 luciferase reporter, luminescence. inhibition, % at 6.75 µM. 340,000 tested, 0.99% active;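 active = inhibition above the mean over all tested compounds plus 3 SD, cut at about 4.2% in these data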;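 note: 0% = DAX1-transfected cells with DMSO and 100% = empty-vector control cells with DMSO; inhibition shows as a rise in luminescence from relieved DAX1 repression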
Target sequence (P51843 207-470 limits assumed): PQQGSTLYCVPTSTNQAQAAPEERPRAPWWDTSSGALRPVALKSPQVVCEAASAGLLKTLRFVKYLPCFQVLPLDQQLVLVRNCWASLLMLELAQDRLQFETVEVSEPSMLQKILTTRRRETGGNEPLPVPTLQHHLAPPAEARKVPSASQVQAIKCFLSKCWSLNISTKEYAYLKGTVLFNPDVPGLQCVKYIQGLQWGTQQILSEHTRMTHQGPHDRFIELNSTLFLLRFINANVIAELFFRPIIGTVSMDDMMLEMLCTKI
Starred values were filed as active, the others as inactive; . = no result given.

SMILES | hcDAF12 agonist | SMARCA2 act | DAX1 inh-1 | ssDAF12 agonist | hgDAF12 agonist | DAX1 inh-2
O=C(c1cccc(I)c1)N1CCC(Oc2cccnc2)CC1 | -1 | 0 | 1 | -2 | -2 | .
O=C(Nc1cccc(-c2cn3c(n2)SCC3)c1)c1ccc2ccccc2n1 | 4 | 0 | 3 | 0 | 12* | -1
O=C(NCc1cccnc1)c1nn2cccnc2c1Cl | 1 | -1 | 1 | -1 | 1 | 5.0*
CCOC(=O)C1=CCN(S(=O)(=O)c2ccc(Br)cc2)C1c1cccc(F)c1 (stereo not given) | -2 | -5 | 0 | -1 | 0 | .
COc1cc2ccccc2cc1C(=O)Nc1cccnc1 | 3 | 2 | 1 | 1 | 9 | 1
CCOC(=O)N1C(=O)C[C@](Sc2ccc(OC)cc2)(C(=O)N2CCN(C(C)=O)CC2)[C@H]1c1ccc(OC)cc1 | -1 | -3 | -2 | 0 | 0 | .
C/C=C/c1ccc(OCC(=O)OCc2csc(CC(=O)Nc3ccccc3C)n2)c(OC)c1 | 1 | 6 | 1 | -1 | 0 | 5.9*
O=C(Nc1ccccc1F)c1ccc2nc(N3C(=O)CCC3=O)sc2c1 | 1 | 8 | 2 | -1 | 3 | 7.1*
COC(=O)CCCCCCCCC(=O)Nc1nc2ccccc2s1 | 0 | -7 | 0 | -1 | 1 | 0
C=CCOC(=O)C1=C(C)OC(N)=C(C#N)C1c1ccco1 (stereo not given) | -1 | 5 | 0 | -1 | -1 | 8.4*
CSc1nnc2c(n1)C[C@H](c1ccccc1)[C@@H](C)[C@@H](C(=O)N1CCCC1)C2 | -2 | -1 | 0 | -2 | -3 | .
CC(C)CN1CCCC(N2CCN(c3cccc(Cl)c3)CC2)C1 (stereo not given) | 6.3* | 4 | 0 | -1 | 8 | 0
O=C(NCCCc1ccccc1)O[C@@H]1CC[C@@]23CCCN2C(=O)CCC[C@H]3C1 | -2 | . | . | -2 | -3 | .
c1ccc(-c2ccc3nnnn3n2)cc1 | -1 | -5 | 1 | -2 | 0 | 0
CC(=O)Nc1ccc(N=NN2CCOCC2)cc1 | -1 | 1 | 0 | -1 | 2 | -1
O=C(COc1ccc(S(=O)(=O)N2CCOCC2)cc1)NCc1ccco1 | -2 | -1 | 0 | 1.6* | 0 | 0
Cc1ccc(C(=O)NNC(=S)Nc2cccc3ccccc23)s1 | 6.3* | 7 | 1 | 1.2* | 5 | 1
CC(C)c1ccc(/C=N/NC(=O)C2CCCC2)cc1 | 6.0* | 3 | 4 | 0 | 8 | 0
CCOc1ccc(OCC(=O)Nc2ccc(OC)cc2[N+](=O)[O-])cc1 | 0 | 0 | 0 | -2 | 1 | -1
COc1ccccc1N1CCN(C2CCN(C(=O)c3ccc(F)cc3)CC2)CC1 | -3 | -4 | 0 | -1 | 1 | 1
CCCCCCOc1ccc(C(CC(N)=O)C(=O)O)cc1 (stereo not given) | -1 | -2 | 0 | 0 | -2 | 4.4*
CCNC(=S)N1CCC(n2cnc3ccccc32)CC1 | 1 | 0 | 0 | -2 | -3 | 4.6*
O=C(c1cc2ccccc2oc1=O)N(Cc1cccs1)C1CCS(=O)(=O)C1 (stereo not given) | 5.8* | 6 | 1 | 1 | 7 | 1
Clc1ccc(Nc2nc(-c3ccncc3)cs2)cc1 | 1 | 3 | 1 | 1 | 7 | 0
Cn1c(SC/C=C/c2ccccc2)nnc1-c1cccnc1 | -1 | -6 | 0 | -2 | 2 | .
CCN(CC)C(=O)Cn1cc(S(=O)(=O)CC(=O)Nc2ccc3c(c2)OCCO3)c2ccccc21 | 0 | 1 | 0 | 2.0* | 2 | 1
CCOC(=O)C1=C(C(=O)OCC)C2N(Cc3ccc(Br)cc3)c3ccccc3[C@@]23C[C@@H](C(=O)OC)N(S(=O)(=O)c2ccc(Br)cc2)C3=N1 (stereo not given in full) | 1 | -1 | 0 | -2 | 0 | .
CC1C(=O)Nc2ccccc2N1C(=O)c1ccc(O)cc1 (stereo not given) | -3 | 0 | 0 | -1 | 1 | 1
O=C(NCCCc1ccccc1)OC1CC2CC1[C@H]1CCCCN1[C@H]2Cc1ccccc1 (stereo not given in full) | -2 | 0 | -1 | 0 | 0 | .
